Screens as filed in PubChem.
HCV inhibitor: HCV inhibition. Huh7.5.1 HCVcc-Cre infection, luciferase reporter, 44 h. Potency, µM (titrated, usually from 41.8 µM), for the others: at the highest dose activity change, negative = inhibition, most hits filed as inhibitors. hit rate 3.4% among 340,000; active = well fitted inhibition curve with a large enough effect; inconclusive = small, poorly fitted or top-dose-only effect, or another doubt; inactive = no such curve, though single readings can be large or run the other way; also: potency is read from the fitted curve at half-maximal effect; % is scaled to controls: 0 for no effect and ±100 for the full control effect
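Cells seeded at 1,000/well and cultured 4 h, then compounds added followed by HCVcc-Cre virus (~0.5 moi). After 44 h further culture, luciferase substrate was added, plates held 15 min at room temperature, and luminescence read for 15 sec.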
HCMV inh: human cytomegalovirus inhibition. hit rate 4.5% among 410,000. AID 1259415. HFF cells, HCMV-luciferase reporter, 72 h; hits give low values. activity change, negative = inhibition, % at 57.5 µM; in the data active = activity change below about -60%; inconclusive = no clear call, values can overlap the other calls; inactive = above about -39%; also: % is scaled to controls: 0 for no effect and ±100 for the full control effect
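Steps: HFFs plated, 16 h 37C; compounds added; HCMV-luciferase added to MOI 1 PFU/cell; 72 h 37C; OneGlo reagent, 5 min room temperature; luminescence read, normalized to controls.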
FMDV antiviral: antivirals against foot and mouth disease virus; FMDV antiviral cell-based qHTS; Potency, µM (titrated, usually from 57.9 µM), inactives show at the top dose activity change, negative = inhibition, most hits filed as inhibitors; hit rate 1.2% among 410,000; calls by dose curve; tested in HEK293T cells; also: read-out not given here; potency is read from the fitted curve at half-maximal effect; % is scaled to controls: 0 for no effect and ±100 for the full control effect; nearly all actives have a fitted effect of over 45% in size
SARS PLpro yeast: blocks SARS-CoV papain-like protease in a yeast assay; S. cerevisiae expressing SARS-CoV PLpro, growth rescue; Potency, µM (top dose mostly 32.9 µM), inactives show top-dose activity, positive = growth rescue, most hits filed as activators; hit rate 0.19% among 330,000; calls by dose curve; also: potency is read from the fitted curve at half-maximal effect; 0% is about no effect; nearly all actives have a fitted effect of over 55% in size
MARV entry inh: inhibitors of Marburg virus binding or cell entry; Potency, µM (doses to about 37.8 µM), inactives show at the highest dose activity change, negative = inhibition, usual class: inhibitors; hit rate 1.8% among 300,000; Marburg virus pseudotyped entry inhibition, cell reporter; calls by dose curve; tested in HEK293 cells; also: potency is read from the fitted curve at half-maximal effect; % is scaled to controls: 0 for no effect and ±100 for the full control effect
LASV entry inh: inhibitors of Lassa virus binding or cell entry. AID 540256. Potency, µM (series often up to 37.9 µM), inactives show at the highest dose activity change, negative = inhibition, most hits filed as inhibitors. hit rate 1.2% among 300,000. Lassa virus pseudotype entry inhibition, cell reporter; calls by dose curve; tested in HEK293 cells; also: potency is read from the fitted curve at half-maximal effect; % is scaled to controls: 0 for no effect and ±100 for the full control effect; nearly all actives have a fitted effect of over 50% in size
* hit, by the source's call; u = inconclusive; x = no result given; [ ] = dose if it differs, or a comment. Hits are enriched below; roughly 8% of the tested compounds scored in any of these assays.

SMILES | HCV inhibitor | HCMV inh | FMDV antiviral | SARS PLpro yeast | MARV entry inh | LASV entry inh
C=CCNc1ncnc2c1cnn2-c1ccc(Cl)cc1 | -18% | 145 | 0% | 22% | u | 7%
CCN1CCN(Cc2ccc(NC(=O)c3ccc(C)c(NC(=O)c4nccn4C)c3)cc2C(F)(F)F)CC1 | -12% | -16 | 0% | 1% | x | x
CCOC(=O)C1CCCN(C(=O)C2CCN(Cc3nc(-c4ccc(Cl)cc4)oc3C)CC2)C1 (stereo unspecified) | 11µM* | -25 | u | x | x | x
O=C(CSc1nnnn1-c1ccc(O)cc1)Nc1cccc(S(=O)(=O)N2CCCC2)c1 | u | -73* | -12% | -3% | u | u
O=C(Nc1cccc(C(=O)Nc2ccc(Cl)cn2)c1)c1ccccc1 | 13µM* | 5 | 2% | -1% | x | x
Cc1ccc(C)c(N2CCN(C(=O)c3ccc4c(=O)n(CCc5ccccc5)c(=O)[nH]c4c3)CC2)c1 | x | -4 | -4% | x | -10%[46.1 µM] | u
NC(C(=O)O)[C@H](O)C(=O)O (stereo partly specified) | x | x | 1% | x | x | x
O=C(NCc1nnnn1-c1ccc(F)cc1)C1CC(=O)N(c2ccc(F)cc2)C1 (stereo unspecified) | 5%[8.37 µM] | 10 | 2% | -1% | -5% | 14%
O=C1/C(=C/c2ccc([N+](=O)[O-])cc2)C=C(c2ccccc2)N1c1ccc(O)cc1 | u | -83* | u | -8% | -29% | u
CC1CN(C(=O)c2cc3cc(F)ccc3[nH]2)CC(C)O1 (stereo unspecified) | 1% | 37 | 20% | -3% | x | x
Cc1csc(SCC(=O)N2CCCC2)n1 | -5% | -71* | -5% | 2% | 13%[46.1 µM] | 13%
COc1ccc(-n2cc(C(=O)O)c3ccccc3c2=O)cc1 | 2% | -1 | 7% | 2% | -8% | 6%
C[C@H]1N[S+](=O)([O-])c2ccc(Br)cc2O[C@@H]1c1ccccc1 | x | x | x | x | x | -12%[46.1 µM]
O=C(c1cc(-c2ccc(Br)cc2)on1)N1CCOCC1 | -19% | -4 | 21% | -1% | u | 2.5µM*
CC(C)c1ccc(S(=O)(=O)N2CCC(C(=O)N3CCN(c4cccc(Cl)c4)CC3)CC2)cc1 | u | -69* | -16% | x | x | x
O=C(Nc1nc(NC(=O)c2ccco2)n(-c2ccccc2)n1)c1ccccc1 | u | -100* | x | -5% | u | u
COc1ccc(N(C(=O)c2snc(C(N)=O)c2N)C(C(=O)NC2CCCC2)c2cccs2)c(OC)c1 (stereo unspecified) | u | -13 | -16% | -1% | -16%[46.1 µM] | u
Cc1c(Cl)c([N+](=O)[O-])nn1CCCC(=O)NCCc1ccccc1 | -4% | -30 | 53% | 0% | x | x
Cc1cc(NC(=O)CSc2nc3c([nH]c4ccccc43)c(=O)n2-c2cccc(Cl)c2)no1 | x | 34 | -24% | x | x | u
Cc1cccc(N2CCc3c2nc2ccc(Br)cc2c3N)c1 | 10µM* | u | x | -8% | u | 10%
CCCn1nc(C(=O)Nc2ccc3nc(N4CCOCC4)sc3c2)ccc1=O | u | -76* | 13µM* | 1% | u | u
O=C(O)c1ncn(Cc2ccc(Br)cc2)c1C(=O)O | 15% | u | 35µM* | 2% | u | -2%
S=C(NC1CCCCC1)N1CCN(c2ccccn2)CC1 | -10% | 9 | -9% | -3% | -16%[46.1 µM] | 4%
CC1CC(C)CN(S(=O)(=O)c2ccc(C(=O)Nc3nnc(-c4cccs4)o3)cc2)C1 (stereo unspecified) | u | -70* | -22% | 0% | 7.9µM* | u
O=c1c2cc([N+](=O)[O-])ccc2nc2n1CCCC2 | 0% | -65* | -7% | -1% | u | u
SMILES | HCV inhibitor | HCMV inh | FMDV antiviral | SARS PLpro yeast | MARV entry inh | LASV entry inh
COc1cc(/C=N/Nc2nc(N3CCCC3)nc(N3CCCC3)n2)ccc1O | u | 7 | -19% | 1% | -4% | -19%
Cc1ccc(C)n1C1C(=O)N(C)c2ccccc21 (stereo unspecified) | x | 0 | x | x | x | x
CCc1ccc(C(=O)CC2(O)C(=O)N(CCc3ccccc3)c3ccc(Cl)cc32)cc1 (stereo unspecified) | x | -28 | -11% | x | u | u
CCN(CC(=O)Nc1cccc(OC)c1)C(=O)c1cnc(Cl)c(Cl)c1 | 15% | -25 | -6% | 4% | 12%[46.1 µM] | 19%[46.1 µM]
N#C/C(=C\c1ccc(C(=O)O)cc1)c1ccccn1 | 1% | -28 | 1% | -3% | 19%[46.1 µM] | u
Cc1cccc(-n2c(Cc3ccccc3)nnc2SCc2ccc([N+](=O)[O-])cc2)c1 | u | -70* | -25% | -20% | -18% | u
Cc1cc(N/N=C/c2cccc(Cl)c2)nc(-n2nc(C)cc2C)n1 | 18µM* | -87* | -9% | 1% | u | u
